# In PubChem BioAssay (NCATS):
# Where “and” joins values, the source holds several entries; their conditions need not be identical. Equal values may be shown once. Results filed as inconclusive are left out. Where a call stands in place of a potency, no number is given. Values without a mark were called inactive. Calls of active or inactive are those of the source. The call rests on the fitted dose curve; in most records, active means well fitted cell-killing curve with a large enough effect; inconclusive means small, poorly fitted or top-dose-only effect, or effect the other way; inactive means no such curve, though single readings can be large or run the other way.
# Assay: Viability qHTS for spleen associated tyrosine kinase inhibitor (SYKi) naive MV4-11 cells (AID 1963823); further: nearly all actives have a fitted effect of over 40% in size
# Details: MV4-11 AML viability, CellTiter-Glo luminescence, 72 h; series mostly up to 45 µM
# Summary of the method: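 Cells: MV4-11, SYK inhibitor naive, 500 per well. Treatment: library compounds, 72 hr, 37 C, 5% CO2. Read-out: CellTiter-Glo luminescence after 10 min RT.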
# Potency means the concentration at half of the fitted maximal effect.
Structure (SMILES),Potency,viability (% of control)
CC12CCC(OC3OC(CO)C(O)C(OC4OC(CO)C(O)C(O)C4O)C3O)CC1CCC1C2CCC2(C)/C(=C3/COC(=O)C3)CCC12O (stereo not given),inactive,–
C=C[C@H]1C(O[C@@H]2O[C@H](CO)[C@@H](O)[C@H](O)[C@H]2O)OC=C2C(=O)N3CCc4c([nH]c5ccccc45)[C@H]3C[C@H]21 (stereo not given in full),inactive,–
C#CCN(Cc1cc2c(=O)[nH]c(C)nc2cc1Br)c1ccc(C(=O)NCc2cccnc2)cc1,inactive,–
COc1cc2c(c(OC)c1O)C(c1ccc(O)cc1)C1C(=O)OC3C(COC(=O)C1=C2)OC(CO)(OC1OC(COC(=O)/C=C/c2ccc(OC4OC(C)C(O)C(O)C4O)cc2)C(O)C(O)C1O)C3O (stereo not given),–,95.6% [at 9.25 µM]
CC(=O)N1CCN(C(=O)Cc2ccc(Nc3ncc(F)c(Nc4ccc(C(=O)Nc5ccccc5Cl)cc4)n3)cc2)CC1,0.517 µM (active),–
CCOC(=O)c1cnc2ccc(-c3cncc(NS(=O)(=O)c4ccccc4)c3)cn12,0.326 µM (active),–
CCCc1cc(C)[nH]c(=O)c1CNC(=O)c1cc(-c2ccc(N3CCN(C(C)C)CC3)nc2)cc2c1cnn2C(C)C,13 µM (active) and 5.9 µM (active),–
CC1=C2CC3C(CCC3(C)O)C(C)(O)CC2OC1=O (stereo not given),inactive,–
CC(C)(C)Nc1nc(Nc2ccc(C(N)=O)cc2)cc(N)c1C#N,1.64 µM (active),–
C=C1C(=O)O[C@@H]2/C=C(\C)CC/C=C(\C)CC[C@@H]12,7.31 µM (active),–
COC(=O)C1=C[C@@H](O)[C@@H](O)[C@H](O[C@@H]2O[C@H](CO)[C@@H](O)[C@H](O)[C@H]2OC(=O)/C=C/c2ccccc2)C1,inactive,–
C=C1CC[C@]2(C(=O)O[C@@H]3O[C@H](CO)[C@@H](O)[C@H](O)[C@H]3O)CC[C@]3(C)C(=CCC4[C@@]5(C)C[C@H](O)[C@@H](O[C@@H]6O[C@H](C(=O)O)[C@@H](O)[C@H](O)[C@H]6O)[C@](C)(C=O)C5CC[C@]43C)C2C1 (stereo not given in full),–,68.2% [at 9.25 µM]
C/C(=C/CO)CC[C@@H]1[C@@]2(C)CCC[C@](C)(C(=O)O)C2CC[C@@]1(C)O (stereo not given in full),inactive,–
C[C@@H]1O[C@@H](O[C@H]2[C@H](OC(=O)[C@]34CCC(C)(C)C[C@H]3C3=CCC5[C@@]6(C)CC[C@H](O[C@@H]7O[C@H](C(=O)O)[C@@H](O)[C@H](O)[C@H]7O[C@@H]7O[C@H](CO)[C@H](O)[C@H](O)[C@H]7O)[C@@](C)(C=O)C6CC[C@@]5(C)[C@]3(C)C[C@H]4O)O[C@H](C)[C@H](O[C@@H]3O[C@H](C)[C@H](O)[C@H](O)[C@H]3O)[C@@H]2O)[C@H](O)[C@H](O)[C@H]1O[C@@H]1OC[C@@H](O)[C@H](O[C@@H]2O[C@H](CO)[C@@H](O)[C@H](O)[C@H]2O)[C@H]1O (stereo not given in full),–,5.74% [at 4.97 µM]
COC(O)(CC(C)C)C1Oc2cc(C)[nH]c(=O)c2O1 (stereo not given),inactive,–
Cc1ccc(C2(C(=O)N3CCC(n4nc(-c5ccccc5)oc4=O)CC3)CC2)cc1,inactive,–
CC1=C2C[C@H]3O[C@@]3(C)CCC3O[C@@]3(C)C[C@@]2(O)OC1=O (stereo not given in full),inactive,–
C[C@@H]1C(=O)O[C@H](C)[C@H]1CC(=O)[C@](C)(O)[C@H]1CC[C@@]2(O)C3=CC(=O)[C@@H]4C[C@@H](O)[C@@H](O)C[C@]4(C)C3CC[C@]12C (stereo not given in full),inactive,–
COc1cc(/C=C2\CCCN([C@@H](C)c3ccc(F)cc3)C2=O)ccc1-n1cnc(C)c1,9.2 µM (active),–
COc1c(Nc2ncc(Cl)c(N[C@H]3[C@@H](C(N)=O)[C@@H]4C=C[C@H]3C4)n2)ccc2c1CC[C@@H](N1CCOCC1)CC2,0.231 µM (active),–
C=C1CCC2C(C)(CO[C@@H]3O[C@H](CO)[C@@H](O)[C@H](O)[C@H]3O)C(O)CCC2(C)C1C(=O)CC1=CCOC1=O (stereo not given in full),inactive,–
O=C(O)c1ccc(OC2OC(CO)C(O)C(O)C2O)cc1 (stereo not given),inactive,–
C=C1C(=O)OC2C3=C(C)C(=O)CC3C(C)CC(O)C12 (stereo not given),13 µM (active),–
COC(=O)/C=C/c1ccc(O[C@@H]2O[C@H](CO)[C@@H](O)[C@H](O)[C@H]2O)cc1,inactive,–
CNc1nc(-c2ccc3c(N)n[nH]c3c2)cc(N2CC(C(=O)NC3CCCCC3)CCC2C)n1 (stereo not given),2.31 µM (active),–
O=C1NC(=O)/C(=C\c2ccc3nccc(-c4ccncc4)c3c2)S1,0.13 µM (active),–
O=C(/C=C/c1ccc(O)c(O)c1)O[C@H]1[C@H](OC2CCCCC2O)O[C@H](CO)[C@@H](O)[C@@H]1O (stereo not given in full),inactive,–
O=C(/C=C\c1ccc(O)cc1)N[C@@H](Cc1ccc(O)cc1)C(=O)O,inactive,–
OC[C@H]1O[C@@H](OCCc2ccccc2)[C@H](O[C@@H]2OC[C@@H](O)[C@H](O)[C@H]2O)[C@@H](O)[C@@H]1O,inactive,–
CC(=O)/C=C/[C@H]1[C@](C)(O)[C@@H](O)[C@H](O)C2C(C)(C)CCC[C@@]21C (stereo not given in full),inactive,–
